The text below walks through data of PubChem BioAssay.

Results filed as inconclusive are left out. The source made the active and inactive calls.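 The calls were made as follows, unless noted: active = viability at or below 30% in both replicate assays; inconclusive = viability at or below 30% in just one of the two assays; inactive = the rest.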

Experiment [1] in a line: Her2 expression decrease, cell viability multiplex – SKBR3 breast tumor cells, AlphaScreen, ATP viability, primary screen (AID 461;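 active = Her2 level under about 52% in both replicate screens, with viability over 70% of control, limit read from the data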;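 as to Her2 level: lower value means less Her2 protein in the cells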;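 as to viability: percent of carrier control wells set as 100% viability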). Particulars: SKBR3 Her2 protein level, 18-24 h, measured here: SKBR3 viability, ATP luminescence, at 10 µM. On the technique in general: Alpha assays give light when donor and acceptor beads are brought close together.
The target in experiment [2] is Receptor tyrosine-protein kinase erbB-2 (Homo sapiens) (UniProt P04626). Described as above. As to conditions: 18-24 h, at 10 µM, stronger effect = lower value.
Chain of Receptor tyrosine-protein kinase erbB-2 (Homo sapiens) (P04626 whole entry, looked up): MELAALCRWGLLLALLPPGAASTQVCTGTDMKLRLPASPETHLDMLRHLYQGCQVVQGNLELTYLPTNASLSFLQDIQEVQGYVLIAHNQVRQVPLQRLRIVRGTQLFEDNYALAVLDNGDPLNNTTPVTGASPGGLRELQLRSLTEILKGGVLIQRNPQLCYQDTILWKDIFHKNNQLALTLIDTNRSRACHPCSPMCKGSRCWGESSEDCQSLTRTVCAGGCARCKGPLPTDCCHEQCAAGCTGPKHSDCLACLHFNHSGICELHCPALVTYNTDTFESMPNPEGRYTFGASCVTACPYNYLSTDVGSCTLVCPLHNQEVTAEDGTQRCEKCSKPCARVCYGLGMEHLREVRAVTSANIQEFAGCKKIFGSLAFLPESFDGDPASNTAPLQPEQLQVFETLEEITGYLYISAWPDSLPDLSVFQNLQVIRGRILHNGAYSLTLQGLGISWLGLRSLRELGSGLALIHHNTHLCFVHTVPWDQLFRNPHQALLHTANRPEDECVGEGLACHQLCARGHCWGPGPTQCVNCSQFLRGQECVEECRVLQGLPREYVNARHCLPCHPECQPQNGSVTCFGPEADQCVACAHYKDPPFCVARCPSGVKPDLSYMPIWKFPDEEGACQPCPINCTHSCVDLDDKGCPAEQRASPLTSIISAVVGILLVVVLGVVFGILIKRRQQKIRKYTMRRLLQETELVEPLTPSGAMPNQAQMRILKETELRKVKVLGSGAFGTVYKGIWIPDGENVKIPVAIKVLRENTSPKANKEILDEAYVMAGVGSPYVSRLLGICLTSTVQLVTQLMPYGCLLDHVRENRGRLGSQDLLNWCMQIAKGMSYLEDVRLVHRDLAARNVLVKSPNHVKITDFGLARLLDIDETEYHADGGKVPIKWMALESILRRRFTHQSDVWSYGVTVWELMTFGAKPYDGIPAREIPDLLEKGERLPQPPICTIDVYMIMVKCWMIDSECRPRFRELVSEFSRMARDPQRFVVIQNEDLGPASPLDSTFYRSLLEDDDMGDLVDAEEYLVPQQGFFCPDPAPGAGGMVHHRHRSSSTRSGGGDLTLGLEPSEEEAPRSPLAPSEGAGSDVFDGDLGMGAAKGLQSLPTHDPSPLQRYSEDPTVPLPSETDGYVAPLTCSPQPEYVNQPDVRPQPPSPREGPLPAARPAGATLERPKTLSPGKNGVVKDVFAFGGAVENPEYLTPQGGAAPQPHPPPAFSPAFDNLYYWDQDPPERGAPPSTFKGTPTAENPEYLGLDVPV
The nature of experiment [3]: reduced viability of SK-BR-3 breast cancer cells – cell-based, 24 h, human, pilot screen (AID 572;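 active = viability at or below 10% of carrier control in both of two separate runs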;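 also: compound exposure lasted between 18 and 24 h rather than exactly 24 h; 100% = carrier-treated control wells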). Particulars: SK-BR-3 viability, CellTiter-Glo luminescence, at 10 µM, stronger effect = lower value. A general note: Cellular ATP, detected with luciferase, serves as a proxy for viable cell number.
Experiment [4] in a line: HUVEC growth inhibition – cell-based, human, primary screen (AID 575).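 Also: 100% = median of untreated cell wells with 0.1% DMSO on each plate.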 As to conditions: HUVEC proliferation, CellTiter-Glo luminescence, 72 h; at 10 µM; stronger effect = lower value.
Experiment [5] in a line: H69AR cell proliferation blockers – human, duplicate replicates, primary screen (AID 580;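 active = viability at or under a set limit in both replicates, limit being median viability minus 3 SD, cut at about 48% in these data, passing the limit was not always enough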;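 also: 100% = mean luminescence of untreated wells and 0% = no signal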). Particulars: H69AR lung tumor cells viability, ATP luminescence, 72 h; at 10 µM; stronger effect = lower value.
Experiment [6] in a line: MRP1 drug-resistance reversers in H69AR cells – cell-based, doxorubicin co-treatment, pilot screen (AID 601;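 active = viability loss from added drug above about 55%, and viability with drug at most 40%, in both replicates, limit read from the data, passing the limit was not always enough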). As to conditions: CellTiter-Glo, 72 h, at 10 µM; for differential viability (reversal): stronger effect = higher value.
The nature of experiment [7]: yeast transport mutant growth inhibition pilot in 384-well plates, post-Golgi transport modulator project (AID 636; in the data active = inhibition above about 31%). As to conditions: absorbance 615 nm, about 18 h, stronger effect = higher value.
Experiment [8] can be described thus: growth suppression of yeast trafficking mutant, preliminary HTS, modulators of trafficking downstream of Golgi apparatus project, 1536-format plate, OD 615 nm (AID 637; in the data active = inhibition above about 30%). As to conditions: yeast transport mutant growth, absorbance 615 nm, 18 h; stronger effect = higher value.
Experiment [9] is described as follows: S. cerevisiae growth inhibition in permissive medium (OD615), pilot counter-assay for S. cerevisiae lifespan shortening project, permissive growth control (AID 705;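 active = growth inhibition above 25% in both replicates, a cutoff set 3 SD above the mean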). As to conditions: OD615, 24 h, at 10 µM, stronger effect = higher value.
Experiment [10] can be described thus: S. cerevisiae growth inhibition in restrictive medium, OD615, pilot screen, restrictive growth control, yeast lifespan reduction project (AID 706;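 active = growth inhibition above a set limit, 3 SD over mean compound inhibition, in both replicates, cut at about 43% in these data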;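 also: modified DeaD lifespan yeast strain shifted to restrictive glucose medium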). Particulars: OD615, 48 h, at 10 µM, stronger effect = higher value.
The nature of experiment [11]: doxorubicin toxicity protection in MRP-1 cells – H69AR cells, CellTiter-Glo, duplicate, MRP-1 activator project, pilot screen (AID 807;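 active = viability increase at or above a cutoff of the median across tested compounds plus 3 SD, cut at about 8.5% in these data, passing the limit was not always enough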;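 also: compound pretreatment 18-22 h then 72 h combined with doxorubicin; 0% = doxorubicin alone and 100% = vehicle without doxorubicin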). Particulars: H69AR viability with doxorubicin, CellTiter-Glo luminescence; at 10 µM; stronger effect = higher value.
Experiment [12] is described as follows: viability of HCT116 without oncogenic beta-catenin – human colon tumor cells, pilot screen (AID 823;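 active = cell viability at or below a set limit in both duplicate runs, the limit being the all-compound median minus 4 SD, cut at about 23% in these data, passing the limit was not always enough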;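 also: 0% = wells killed by 20 µM Hyamine and 100% = untreated DMSO cell wells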). Particulars: HCT116 beta-catenin knockout viability, CellTiter-Glo, 60 h; at 10 µM; stronger effect = lower value.
A short description of experiment [13]: viability of PTEN-null HCT116 cells – cell-based, HCT116 clonal line, CellTiter-Glo, pilot screen (AID 824;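 active = viability at or below 27.92% in each of two runs, the all-compound median minus 4 SD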;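 also: 0% = 20 µM Hyamine control and 100% = vehicle cell control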). Particulars: HCT116 PTEN-deleted viability, 60 h, at 10 µM, stronger effect = lower value.
The nature of experiment [14]: RAM pathway blockade in budding yeast – dse1pr::URA3 reporter, 5-FOA selection, pilot screen (AID 869;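 active = inhibition over a set limit, the all-compound mean plus 3 SD, in both replicate runs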;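 also: 0% = DMSO wells with no growth and 100% = 10 µM 1-NA-PP1 with full growth; RAM network block rescues cells from 5-FOA so hits raise OD615 growth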). Particulars: S. cerevisiae dse1pr::URA3 5-FOA growth, OD615, 2 d; at 10 µM; stronger effect = higher value; strain carries analog-sensitive mutant Cbk1 kinase.
Experiment [15] can be described thus: RAM signaling pathway blockade in yeast – S. cerevisiae, Pdr1DBD-CYC8 efflux-inhibited sensitized strain, primary screen (AID 1298;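 active = RAM network inhibition above 8.4% in each of two replicates, 3 SD over the compound average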;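 also: 0% = DMSO untreated cells without growth and 100% = 10 µM 1-NA-PP1 full growth; higher means more yeast growth rescued from 5-FOA killing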). Particulars: S. cerevisiae cbk1-as DSE1-URA3 strain, 5-FOA growth OD615, 2 d; at 50 µM; stronger effect = higher value.
Where [16] appears, read: H69AR cells + 2 uM doxorubicin, measured here: viability with 2 uM doxorubicin, stronger effect = lower value.
Where [17] appears, read: H69AR cells, compound alone cytotoxicity.

The viability is a read-out of living cells in per cent, often relative to untreated cells. A word on the inhibition: it is the relative decrease from the control value, in per cent. In the case of `Cc1c(Cl)cccc1NC(=O)CCN1CCCCC1`, the viability in experiment [1] is 100%; in experiment [3], 100% (inactive); in experiment [4] it was 100% (inactive); in experiment [5] it was 101% (inactive); in [6] (setting [16]) it was 94.9%; in experiment [6] (setting [17]) it was 101%. Moreover, the viability in [12] is 100% (inactive); in experiment [13] it was 96.4% (inactive). For the same compound, the Her2 level in experiment [2] is 92% (inactive). Besides, in experiment [6] (H69AR cells + 2 uM doxorubicin), the differential viability (reversal) was 6% (inactive). Moreover, the inhibition was -2.8% (inactive) in experiment [7], 0.16% (inactive) in experiment [8] and 0.655% (inactive) in experiment [14]. Further, the growth inhibition in [9] is -7.21% (inactive); in [10] it was 2.33% (inactive). Also, the viability increase in experiment [11] was -1.01% (inactive). The RAM network inhibition in experiment [15] is 4.96% (inactive).
Take `CN(C1CCCCC1)S(=O)(=O)c1ccc(S(=O)(=O)N2CCN(CCC#N)CC2)cc1`: the viability is 89.5% in [1]; 89.5% (inactive) in experiment [3]; 98.5% (inactive) in experiment [4]; 103% (inactive) in [5]; 74.8% in experiment [6] (setting [16]); 103% in experiment [6] (setting [17]). Moreover, the viability in experiment [12] is 97.2% (inactive); in experiment [13] it was 91.5% (inactive). For the same compound, in experiment [2], the Her2 level was 92.5% (inactive). In experiment [6] (H69AR cells + 2 uM doxorubicin), the differential viability (reversal) was 27.9% (inactive). Further, the inhibition is -2.27% (inactive) in experiment [7], 4.26% (inactive) in [8] and 0.805% (inactive) in experiment [14]. Besides, the growth inhibition in experiment [9] was -11.3% (inactive); in experiment [10], -3.55% (inactive). Besides, the viability increase in experiment [11] is -1.47% (inactive). Moreover, in experiment [15], the RAM network inhibition is 1.41% (inactive).
Turning to `COc1nc(Oc2ccc(=O)n(C)n2)nc(N(C)C)n1`, the viability in [1] was 81%; in experiment [3] it was 81% (inactive); in experiment [4] it was 88.5% (inactive); in experiment [5] it was 92.7% (inactive); in experiment [6] (setting [16]), 95.1%; in [6] (setting [17]), 92.7%. The figures for the viability in experiment [12] and in [13] were 95.2% (inactive) and 101% (inactive), respectively. Also, the Her2 level in [2] was 107% (inactive). The differential viability (reversal) in [6] (H69AR cells + 2 uM doxorubicin) was -2.47% (inactive). The inhibition is 1.67% (inactive) in experiment [7], -9% (inactive) in experiment [8] and 2.61% (inactive) in experiment [14]. For the same compound, the growth inhibition in [9] was -3.33% (inactive); in [10], 0.62% (inactive). Also, in experiment [11], the viability increase was 0.29% (inactive). The RAM network inhibition in experiment [15] is 1.59% (inactive).
On to `CCOC(=O)C(C)Sc1nnc(Cc2cc(=O)[nH]c(=O)[nH]2)n1-c1ccc(Cl)cc1` (stereo not given), for which the viability in [1] was 92.5%; in [3], 92.5% (inactive); in [4], 102% (inactive); in experiment [5] it was 103% (inactive); in experiment [6] (setting [16]), 98.2%; in experiment [6] (setting [17]), 103%. Further, the figures for the viability in experiment [12] and in [13] were 104% (inactive) and 105% (inactive), respectively. Also, in [2], the Her2 level is 96.5% (inactive). In addition, the differential viability (reversal) in [6] (H69AR cells + 2 uM doxorubicin) is 4.81% (inactive). In addition, the inhibition is 1.54% (inactive) in experiment [7], 5.5% (inactive) in [8] and 1.45% (inactive) in experiment [14]. Also, the growth inhibition was -16.5% (inactive) in [9] and -11.5% (inactive) in [10]. Also, the viability increase in [11] was 0.97% (inactive). Further, the RAM network inhibition in [15] is 5.81% (inactive).
Consider `CCCCN(CC)CCCNC(=O)c1cc2c(=O)n(C)c3ccccc3c2n1C`, for which the viability is 76% in experiment [1]; 76% (inactive) in experiment [3]; 67.5% (inactive) in experiment [4]; 70.1% (inactive) in experiment [5]; 70.2% in experiment [6] (setting [16]); 70.1% in experiment [6] (setting [17]). For the same compound, the viability in experiment [12] is 55.8% (inactive); in experiment [13] it was 54.6% (inactive). The Her2 level in experiment [2] was 77% (inactive). In experiment [6] (H69AR cells + 2 uM doxorubicin), the differential viability (reversal) is -0.115% (inactive). Besides, the inhibition in experiment [7] was -2.05% (inactive); in experiment [8], -2% (inactive); in experiment [14], -0.01% (inactive). For the same compound, the growth inhibition in [9] is -8.88% (inactive); in [10], -1.18% (inactive). In [11], the viability increase is -7.73% (inactive). In experiment [15], the RAM network inhibition is 1.02% (inactive).
